According to PubChem BioAssay (NCATS):
Where “and” joins values, the source holds several entries; their conditions need not be identical. Equal entries are not always repeated. Records with an inconclusive call do not appear. Calls of active or inactive are those of the source. Unless noted, calls come from the whole dose curve; as a rule, active = well fitted curve in the direction sought with a large enough effect; inconclusive = small, poorly fitted or top-dose-only effect, or another doubt; inactive = no such curve, though single readings can be large; an effect the other way counts as inactive or inconclusive.

Legend:
[1] = qHTS assay for environmental chemicals that activate the Aryl hydrocarbon Receptor (AhR) signaling pathway (AID 651777); conditions: 1A2-DRE human hepatoma cells, luciferase, 24 h; activation: stronger effect = higher value; note: nearly all actives have a fitted effect of over 15% in size; note: potency is the fitted concentration of half-maximal effect; for activation: % of control where 0% means no effect
Procedure, shortened: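 AhR activation is scored as a rise in luciferase from a stable DRE–CYP1A2 promoter construct in human hepatoma cells. Treatment lasts 24 hr at 37 C; detection uses One-Glo after 30 min at room temperature.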

[2] = target: Peroxisome proliferator-activated receptor alpha (Homo sapiens) (UniProt Q07869); assay: qHTS assay for small molecule agonists of the peroxisome proliferator-activated receptor alpha (PPARalpha) signaling pathway (AID 651778); conditions: PathHunter PPARalpha complementation, chemiluminescence, 6 h; max response: stronger effect = higher value; note: % of control where 0% means no effect
Peroxisome proliferator-activated receptor alpha (Homo sapiens), sequence (Q07869 whole entry, looked up): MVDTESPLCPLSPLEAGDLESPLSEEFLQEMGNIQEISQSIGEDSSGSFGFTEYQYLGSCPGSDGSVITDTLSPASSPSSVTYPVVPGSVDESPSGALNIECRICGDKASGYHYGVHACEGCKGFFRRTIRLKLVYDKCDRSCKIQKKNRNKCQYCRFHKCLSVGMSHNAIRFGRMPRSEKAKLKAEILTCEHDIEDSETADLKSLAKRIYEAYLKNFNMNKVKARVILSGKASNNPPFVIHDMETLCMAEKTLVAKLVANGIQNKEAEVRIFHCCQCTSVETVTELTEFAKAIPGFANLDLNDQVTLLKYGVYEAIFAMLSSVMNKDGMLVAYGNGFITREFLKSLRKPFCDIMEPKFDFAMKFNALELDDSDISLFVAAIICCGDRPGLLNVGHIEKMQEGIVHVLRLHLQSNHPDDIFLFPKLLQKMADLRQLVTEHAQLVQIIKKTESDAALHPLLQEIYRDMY
Procedure, shortened: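 Chemiluminescence from complemented enzyme reported PPARalpha activation in cells after 6 hr of compound treatment at 37 C. The detection reagent was incubated for 60 min at room temperature, and compounds were scored as agonists.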

[3] = target: Nuclear receptor ROR-gamma (Homo sapiens) (UniProt P51449); assay: qHTS assay for small molecule antagonists of the retinoid-related orphan receptor gamma (ROR-gamma) signaling pathway (AID 651802);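 note: CHO cells with doxycycline-induced ROR-gamma expression; luciferase reporter luminescence driven by ROR response element; % is set by controls: 0 for no effect and ±100 for the full control effect; nearly all actives have a fitted effect of over 60% in size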
Nuclear receptor ROR-gamma (Homo sapiens), sequence (P51449 whole entry, looked up): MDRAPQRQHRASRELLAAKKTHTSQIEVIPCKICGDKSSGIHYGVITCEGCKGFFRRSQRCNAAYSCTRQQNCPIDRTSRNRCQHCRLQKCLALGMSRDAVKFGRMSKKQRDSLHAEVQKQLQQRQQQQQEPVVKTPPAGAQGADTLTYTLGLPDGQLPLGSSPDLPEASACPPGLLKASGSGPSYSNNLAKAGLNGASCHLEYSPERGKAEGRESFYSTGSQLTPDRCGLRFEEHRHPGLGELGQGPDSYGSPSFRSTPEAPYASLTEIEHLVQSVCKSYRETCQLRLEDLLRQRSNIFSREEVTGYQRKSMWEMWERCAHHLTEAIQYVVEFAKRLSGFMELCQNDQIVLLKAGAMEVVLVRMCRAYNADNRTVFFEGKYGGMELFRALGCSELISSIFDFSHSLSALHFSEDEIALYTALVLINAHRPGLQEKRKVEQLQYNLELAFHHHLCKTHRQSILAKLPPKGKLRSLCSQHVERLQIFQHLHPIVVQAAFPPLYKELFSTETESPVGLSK
Procedure, shortened: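 Luminescence (One-Glo, 30 min RT) measured 16 h after compound addition and doxycycline induction at 37C. Reporter: RORE-luciferase under TET-inducible ROR-gamma in CHO cells.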

[4] = qHTS assay for small molecule agonists of the antioxidant response element (ARE) signaling pathway measured by Nrf2-dependant transcriptional activity (AID 720636; active = well fitted curve in the direction sought with a large enough effect in the repeat runs; an effect the other way counts as inactive or inconclusive; note: potency is the fitted concentration of half-maximal effect;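 for activation: HepG2 cells with an ARE-driven luciferase reporter; % of control where 0% means no effect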)
Procedure, shortened: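 First, ARE-luc HepG2 cells attached for 6 hr at 37 C in 1% dialyzed FBS medium. Next, compound or DMSO was added and incubated 16 hr. Finally, ONE-Glo reagent was added and luminescence measured after 30 min.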

[5] = qHTS assay for small molecule antagonists of the retinoid-related orphan receptor gamma (ROR-gamma) signaling pathway - cell viability counter screen (AID 720652; active = well fitted curve in the direction sought with a large enough effect in the repeat runs; an effect the other way counts as inactive or inconclusive;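 note: CHO reporter cells with doxycycline-induced ROR-gamma expression; compound exposure lasted 16 hr before ATP read; % is set by controls: 0 for no effect and ±100 for the full control effect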)
Procedure, shortened: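 Cytotoxicity counter screen: intracellular ATP (CellTiter-Glo luminescence) measured in the doxycycline-induced CHO RORE-luciferase reporter line after 16 hr compound exposure at 37 C, 5% CO2.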

[6] = qHTS assay for small molecule agonists of the antioxidant response element (ARE) signaling pathway measured by Nrf2-dependant transcriptional activity - cell viability counter screen (AID 720653; active = well fitted curve in the direction sought with a large enough effect in the repeat runs; an effect the other way counts as inactive or inconclusive; note: % is set by controls: 0 for no effect and ±100 for the full control effect); conditions: ARE-bla HepG2 viability, CellTiter-Glo ATP luminescence, 16 h; max response: stronger effect = lower value
Procedure, shortened: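 Cytotoxicity counter screen: intracellular ATP quantified by CellTiter-Glo luminescence in the same ARE-bla HepG2 plates, after 16 h compound exposure and a 2 h beta-lactamase substrate step.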

[7] = qHTS Assay for Identifying Gametocytocidal Compounds (AID 743244); note: potency is the fitted concentration of half-maximal effect;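 for max response: % is set by controls: 0 for no effect and ±100 for the full control effect; actives lower the fluorescent signal which means gametocytes are killed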; conditions: P. falciparum 3D7 stage III-V gametocytes, alamarBlue, 72 h; max response: stronger effect = lower value
Procedure, shortened: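 Fluorescence at Ex 525/Em 598 nm, recorded 24 h after alamarBlue addition, reports residual metabolic activity of 3D7 gametocytes (stages III–V) following 72 h compound exposure at 37 °C, 5% CO2.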

[8] = qHTS assay for cell viability of HEK293 cells (AID 743288); conditions: ATP luminescence (CellTiter-Glo), 18 h; max response: stronger effect = lower value; note: % is set by controls: 0 for no effect and ±100 for the full control effect; nearly all actives have a fitted effect of over 50% in size
Procedure, shortened: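 After 18 h compound exposure at 37 C, parental HEK293 cells (2,000/well) are lysed with CellTiter-Glo and luminescence is read following 30 min at room temperature.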

[9] = qHTS assay for cell viability of the p53RE-bla HCT-116 cell line (AID 743292); note: % is set by controls: 0 for no effect and ±100 for the full control effect; nearly all actives have a fitted effect of over 55% in size
Procedure, shortened: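 Quantitative high-throughput format: compounds in DMSO were pinned onto p53RE-bla HCT-116 cells (4,000/well) and incubated 16 h at 37 C. Total intracellular ATP, read by CellTiter-Glo luminescence, reflects viable cell number.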

[10] = target: Arylsulfatase A (Homo sapiens) (UniProt P15289); assay: qHTS screen for enhancers of Arylsulfatase A (ASA1): LOPAC Validation Assay (AID 720538); conditions: outcome: dose series up to 57.5 µM; note: 0% is about no effect
Arylsulfatase A (Homo sapiens), sequence (P15289 whole entry, looked up): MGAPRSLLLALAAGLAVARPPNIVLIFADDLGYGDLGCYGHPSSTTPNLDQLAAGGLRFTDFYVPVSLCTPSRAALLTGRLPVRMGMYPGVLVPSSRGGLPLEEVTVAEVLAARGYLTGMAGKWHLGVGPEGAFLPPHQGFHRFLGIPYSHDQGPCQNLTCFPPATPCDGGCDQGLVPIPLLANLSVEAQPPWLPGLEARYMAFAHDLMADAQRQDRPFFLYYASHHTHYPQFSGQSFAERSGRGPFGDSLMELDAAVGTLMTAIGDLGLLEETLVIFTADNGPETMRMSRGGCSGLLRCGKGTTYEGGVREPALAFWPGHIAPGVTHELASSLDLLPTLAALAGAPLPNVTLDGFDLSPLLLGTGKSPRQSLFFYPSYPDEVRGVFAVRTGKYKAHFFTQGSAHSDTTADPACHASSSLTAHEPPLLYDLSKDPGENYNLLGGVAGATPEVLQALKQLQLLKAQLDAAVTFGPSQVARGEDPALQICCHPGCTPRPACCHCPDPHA
Procedure, shortened: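 SV40-transformed skin fibroblasts from an MLD patient (ASA-I179S) were treated with compounds for 48h at 37 degree C, then lysed with 0.5mM pNCS final substrate for 14h at room temperature; NaOH stop, fluorescence read (Ex=525 nm; Em=598 nm).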

[11] = qHTS for compounds that reverse cellular toxicity of Amyloid beta (A-beta) peptide in yeast: LOPAC Validation Assay (AID 720559);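 note: plate controls were DMSO for no effect and equimolar ferric chloride plus clioquinol rescue for full effect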
Procedure, shortened: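 Yeast cells expressing toxic A-beta were combined with pinned compounds in growth medium and incubated 48 hr at 30 C. Growth was read as absorbance at 600 nm and normalized to DMSO and to an equimolar FeCl3/clioquinol positive control.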

[12] = qHTS for Activators of Parkin Expression: LOPAC Validation Assay (NLuc Reporter) (AID 720572)
Procedure, shortened: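 Compound effects on Parkin promoter activity were measured as NanoLuc luminescence after 24 h at 37 C. The neuronal reporter line also carried FLuc, which was read first. LOPAC compounds were tested at 7 concentrations, with normalization to DMSO (0%) and positive control (100%).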

[13] = qHTS for Activators of Parkin Expression: LOPAC Validation Assay (FLuc Reporter) (AID 720573)
Procedure, shortened: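 Neuronal cell line stably carrying FLuc/NLuc coincidence reporter under Parkin promoter; cells plated 24 h, then compounds added in 7-point dose response for 24 h at 37 C. FLuc luminescence read; normalized to DMSO and positive control (100%).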

[14] = target: T1, Hexokinase-4 (Homo sapiens) + Glucokinase regulatory protein (Homo sapiens) (UniProt P35557+Q14397); assay: qHTS assay for inhibitors of recombinant human GCK-GKRP interaction: Diaphorase-coupled assay (AID 743205)
T1 sequence (P35557 whole entry, looked up): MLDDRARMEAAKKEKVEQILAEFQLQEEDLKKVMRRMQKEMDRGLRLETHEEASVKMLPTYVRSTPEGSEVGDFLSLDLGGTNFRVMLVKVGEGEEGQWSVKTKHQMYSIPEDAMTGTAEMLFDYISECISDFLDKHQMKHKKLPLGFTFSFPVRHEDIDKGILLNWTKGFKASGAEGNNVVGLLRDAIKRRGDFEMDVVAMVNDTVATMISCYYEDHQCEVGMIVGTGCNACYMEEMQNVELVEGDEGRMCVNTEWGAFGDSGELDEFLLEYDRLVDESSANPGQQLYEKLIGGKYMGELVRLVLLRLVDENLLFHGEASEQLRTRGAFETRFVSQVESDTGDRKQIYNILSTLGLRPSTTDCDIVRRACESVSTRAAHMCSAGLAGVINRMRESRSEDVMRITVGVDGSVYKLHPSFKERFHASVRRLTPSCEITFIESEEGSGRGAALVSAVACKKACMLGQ
T1 sequence (Q14397 whole entry, looked up): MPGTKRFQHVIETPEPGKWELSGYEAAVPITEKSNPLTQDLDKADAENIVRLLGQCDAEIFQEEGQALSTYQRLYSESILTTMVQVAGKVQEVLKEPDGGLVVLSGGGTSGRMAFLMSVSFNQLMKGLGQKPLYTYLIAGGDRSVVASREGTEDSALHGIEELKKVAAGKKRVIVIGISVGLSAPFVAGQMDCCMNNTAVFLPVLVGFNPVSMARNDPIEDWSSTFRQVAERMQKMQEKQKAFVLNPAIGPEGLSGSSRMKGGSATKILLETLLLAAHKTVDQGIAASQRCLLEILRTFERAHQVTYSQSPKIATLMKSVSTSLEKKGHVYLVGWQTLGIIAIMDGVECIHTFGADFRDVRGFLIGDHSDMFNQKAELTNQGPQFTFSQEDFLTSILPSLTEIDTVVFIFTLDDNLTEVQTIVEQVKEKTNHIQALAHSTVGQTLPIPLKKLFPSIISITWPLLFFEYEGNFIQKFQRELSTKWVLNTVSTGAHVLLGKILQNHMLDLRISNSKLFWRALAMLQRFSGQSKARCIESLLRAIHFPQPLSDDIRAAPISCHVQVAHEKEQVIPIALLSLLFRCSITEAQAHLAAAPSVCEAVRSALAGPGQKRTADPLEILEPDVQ
Procedure, shortened: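 GST-GCK (10 nM) with FLAG-GKRP (10 nM), 5 mM glucose and 0.4 mM ATP in pH 7.6 Hepes; compounds preincubated 20 min with substrate. G6PDH/diaphorase coupling converts resazurin to resorufin, read kinetically (ex 525/em 590 nm) for 30 min.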

[15] = target: T1, Hexokinase-4 (Homo sapiens) + Glucokinase regulatory protein (Homo sapiens); assay: qHTS assay for inhibitors of recombinant human GCK-GKRP interaction: ADP-Glo assay (AID 743206);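 note: plate controls were DMSO plus enzyme for no effect and no enzyme for full effect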
Procedure, shortened: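 Pin-transferred compounds meet a 15 nM GST-GCK/15 nM FLAG-GKRP/2 uM S6P mix (dispense concentrations). ATP is then added to 0.4 mM final with 5 mM glucose, and the reaction runs 60 min at room temperature. ADP is quantified luminescently.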

[16] = target: T1, Hexokinase-4 (Homo sapiens) + Glucokinase regulatory protein (Homo sapiens); assay: qHTS assay for inhibitors of recombinant human GCK-GKRP interaction: HTRF assay (AID 743207);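 note: 0% = DMSO with GCK present and -100% = DMSO wells lacking GCK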
Procedure, shortened: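 GST-GCK and FLAG-GKRP (5 nM each) were combined with 2 uM S6P in pH 7.1 Hepes/MgCl2/KCl/DTT buffer, then compound and anti-FLAG XL665/anti-GST K antibodies were added. After 60 min at room temperature, HTRF 665/615 nm emission was read.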

[17] = target: Tyrosine-protein kinase Yes (Homo sapiens) (UniProt P07947); assay: qHTS for small molecule inhibitors of Yes1 kinase: Primary Screen (AID 686947); note: nearly all actives have a fitted effect of over 60% in size; note: potency is the fitted concentration of half-maximal effect
Tyrosine-protein kinase Yes (Homo sapiens), sequence (P07947 whole entry, looked up): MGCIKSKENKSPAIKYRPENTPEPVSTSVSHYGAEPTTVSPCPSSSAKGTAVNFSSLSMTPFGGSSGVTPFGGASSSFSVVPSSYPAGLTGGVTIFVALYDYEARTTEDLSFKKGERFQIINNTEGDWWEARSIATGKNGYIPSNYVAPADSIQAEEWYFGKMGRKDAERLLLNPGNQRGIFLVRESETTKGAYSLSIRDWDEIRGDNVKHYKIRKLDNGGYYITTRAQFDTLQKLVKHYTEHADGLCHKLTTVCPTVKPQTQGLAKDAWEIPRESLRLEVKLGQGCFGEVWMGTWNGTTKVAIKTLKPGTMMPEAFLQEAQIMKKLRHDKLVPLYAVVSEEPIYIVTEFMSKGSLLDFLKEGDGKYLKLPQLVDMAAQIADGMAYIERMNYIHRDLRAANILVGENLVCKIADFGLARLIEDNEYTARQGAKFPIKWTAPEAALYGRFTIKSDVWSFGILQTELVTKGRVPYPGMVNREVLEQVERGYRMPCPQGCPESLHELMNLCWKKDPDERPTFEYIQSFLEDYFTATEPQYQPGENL
Procedure, shortened: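 ADP-Glo luminescence reports ADP formed by 4 nM Yes1 phosphorylating poly(E4Y) (0.3 mg/mL) with 0.1 mM ATP for 60 min at room temperature, following 20 min compound preincubation; normalised between DMSO wells with and without enzyme.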

[18] = qHTS for small molecule inhibitors of Yes1 kinase: Counter Assay (AID 686950);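 note: no kinase present so only ADP-Glo detection of a fixed ADP amount is tested; luminescence from ADP-Glo reporting ADP in a fixed ATP and ADP mixture; 0% = DMSO wells with ATP plus ADP and -100% = ATP-only wells without ADP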
Procedure, shortened: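 ADP-Glo luminescence read after a 60 min room-temperature incubation of compound with an ATP/ADP mix (0.08 mM/0.02 mM) and no kinase, following a 20 min compound preincubation. Signal scaled between ATP+ADP (max) and 0.1 mM ATP-only (min) wells; Tris pH 7.5, Mg2+, DTT.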

[19] = qHTS profiling for inhibitors of Plasmodium falciparum (3D7) proliferation (AID 743322; call rule not given here;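 note: infected erythrocytes exposed to compound for 72 h before lysis; 100% = DMSO vehicle wells and 0% = 0.29 µM artemisinin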); conditions: P. falciparum 3D7 proliferation; at 28.7 µM (top of the series) unless noted
Procedure, shortened: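 Parasite DNA was quantified by SYBR Green I fluorescence (ex 485, em 535 nm) after overnight lysis in saponin/Triton buffer at room temperature. Cultures at 0.3% parasitemia and 2.5% hematocrit were first exposed to compound for 72 h at 37 C; signals were normalised to artemisinin (0.29 uM) and vehicle wells.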

[20] = qHTS profiling for inhibitors of Plasmodium falciparum (DD2) proliferation (AID 743323; call rule not given here); conditions: lower = more inhibition; at 28.7 µM (top of the series) unless noted
Procedure, shortened: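 P. falciparum Dd2-infected erythrocytes (0.3% parasitemia, 2.5% hematocrit) exposed 72 h at 37 C, 5% CO2. Lysis with SYBR Green, overnight at room temperature, fluorescence 485/535 nm; normalized to 0.29 uM artemisinin and DMSO.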

OCCCBr
inactive: activation [1] 1.3% | max response [2] -3.35% | Potency [3] | Potency [4] | Potency [5] | max response [6] 4.92% | max response [7] 31% | max response [8] 2.95% | Potency [9]

COC(C)(C)CCCC(C)C/C=C/C(C)=C/C(=O)OC(C)C (stereo unspecified)
inactive: activation [1] 4.38% and 10.5% | max response [2] 3.83% and 3.99% | Potency [3] | max response [6] -7.11% and 1.67% | max response [7] -9.95% | max response [8] -16.1% and -28.4% | Potency [9]

Cc1cc(O)ccc1Cl
inactive: activation [1] -0.735% | max response [2] -2.23% | Potency [4] | Potency [5] | max response [6] 3.07% | max response [7] 25.2% | max response [8] -2.31% | Potency [9]

O=[N+]([O-])c1cc([N+](=O)[O-])c2ccccc2c1
inactive: activation [1] 11.7% | max response [2] -4.32% | Potency [3] | Potency [5] | max response [6] -11.7% | max response [7] -17.3% | max response [8] -3.94% | Potency [9]
active: Potency [4] 42.2 µM

CCCCOC(=O)c1ccccc1C(=O)OCc1ccccc1
inactive: activation [1] 12.8% and 3.39% | max response [2] -3.94% and -0.0123% | Potency [3] | Potency [4] | Potency [5] | max response [6] -1.29% and -2.62% | max response [7] 13.2% | max response [8] -13.6% and -13.5% | Potency [9]

Nc1ccc(Cl)cc1
inactive: activation [1] 0.816% | max response [2] 8.91% | Potency [3] | Potency [4] | Potency [5] | max response [6] -5.98% | max response [7] 4.15% | max response [8] -6.22% | Potency [9]

C=CCC1=C(C)C(OC(=O)C2C(C=C(C)C)C2(C)C)CC1=O (stereo unspecified)
inactive: activation [1] 0.269% and 0.976% | max response [2] 4.18% | Potency [4] | max response [6] 6.17% and -10.4% | max response [7] -9.3% | max response [8] -9.9% and -17.4% | Potency [9]

O=C1CCCN1CC#CCN1CCCC1
inactive: outcome [10] | outcome [11] | outcome [12] | outcome [13] | outcome [14] | outcome [15] | outcome [16] | max response [7] 30.9%

c1cc(-c2cnn3cc(-c4ccc(OCCN5CCCCC5)cc4)cnc23)ccn1
active: Potency [17] 0.0547 µM

Nc1cccc2c(N)cccc12
inactive: Potency [3] | max response [6] -13.9%
active: Potency [1] 25.1 µM | Potency [7] 25.1 µM

CC(=O)Nc1ccc(OC[C@](C)(O)C(=O)Nc2ccc([N+](=O)[O-])c(C(F)(F)F)c2)cc1
97.8%: activity, percent of control [20]
102%: remaining parasite growth % (stronger effect = lower value) [19]
inactive: Potency [17] | outcome [18] | max response [7] 0.149%

C[N+]1(C)C2CC(OC(=O)[C@H](CO)c3ccccc3)CC1C1OC12 (stereo partly specified)
inactive: outcome [10]

Nc1ccc([N+](=O)[O-])cc1
inactive: max response [2] -2.66% | Potency [3] | Potency [4] | Potency [5] | max response [6] -0.336% | max response [7] -13.4% | max response [8] -4.75% | Potency [9]

CC(Cc1ccc(O)cc1)NCC(O)c1cc(O)cc(O)c1 (stereo unspecified)
inactive: outcome [10] | outcome [11] | outcome [12] | outcome [13] | outcome [14] | outcome [15] | outcome [16]

CO/C=C(/C(=O)OC)c1ccccc1Oc1cc(Oc2ccccc2C#N)ncn1
inactive: activation [1] 1.61% | Potency [4] | max response [7] 18.4% | max response [8] -25.4% | Potency [9]

O=C(Oc1ccc([N+](=O)[O-])cc1)N1CCC(C(O)(c2ccc3c(c2)OCO3)c2ccc3c(c2)OCO3)CC1
active: Potency [17] 2.44 µM
inactive: outcome [18] | max response [7] -4.93%
90.2%: activity, percent of control [20]
26.6%: remaining parasite growth % (stronger effect = lower value) [19]

CC1CC(C)C(=O)C(C(O)CC2CC(=O)NC(=O)C2)C1 (stereo unspecified)
0.244% [at 57.5 µM]: activity, percent of control [20]
active: Potency [7] 1.52 µM
0.131% [at 57.5 µM]: remaining parasite growth % (stronger effect = lower value) [19]
inactive: Potency [17] | outcome [18]

Nc1ccc(N=Nc2ccccc2)cc1
inactive: max response [2] -2.06% | max response [6] -5.85% | max response [7] 11.9% | max response [8] -0.712% | Potency [9]

Cc1nc(-c2ccc(-c3ccc(C(=O)N4CCc5cc6c(cc54)C4(CCN(C)CC4)CO6)cc3)c(C)c2)no1
63.3%: activity, percent of control [20]
36.2%: remaining parasite growth % (stronger effect = lower value) [19]
inactive: outcome [18] | max response [7] -4.85%
